Laboratory results reported in PubChem BioAssay (NCATS).
Records with an inconclusive call do not appear. Entries that show only a call come without a potency. Activity calls are given as the source filed them. Calls follow the shape of the dose curve; as a rule, active = well fitted inhibition curve with a large enough effect; inconclusive = small, poorly fitted or top-dose-only effect; inactive = flat fitted curve, though single readings scatter.

Columns and labels:
Experiment in all cases: qHTS profiling for inhibitors of Plasmodium falciparum proliferation (AID 504749); also: nearly all actives have a fitted effect of over 60% in size
Conditions in all cases: P. falciparum in erythrocytes, SYBR Green DNA, 72 h; series mostly up to 28.7 µM
[1] = system: AS120
How it was run: (§1)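 P. falciparum-infected erythrocytes (0.3% parasitemia, 2.5% hematocrit) incubated with compound 72 h at 37 C, 5% CO2. Parasite DNA detected by SYBR Green after lysis, overnight at room temperature; normalised to 0.29 uM artemisinin and DMSO.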

[2] = system: ATS189
How it was run: as §1

[3] = system: C2A
How it was run: as §1

[4] = system: CP203
How it was run: as §1

[5] = system: CP217
How it was run: as §1

[6] = system: CP250
How it was run: as §1

[7] = system: CP256
How it was run: as §1

[8] = system: CP269
How it was run: as §1

[9] = system: CP291
How it was run: as §1

[10] = system: CP297
How it was run: as §1

[11] = system: CP315
How it was run: as §1

[12] = system: CP329
How it was run: as §1

[13] = system: DFO2036
How it was run: as §1

[14] = system: DIV14
How it was run: as §1

[15] = system: DIV17
How it was run: as §1

[16] = system: FAB9
How it was run: as §1

[17] = system: JCK
How it was run: as §1

[18] = system: PAD
How it was run: as §1
Potency is read from the fitted curve at half-maximal effect.

Compound	Potency [1]	Potency [2]	Potency [3]	Potency [4]	Potency [5]	Potency [6]	Potency [7]	Potency [8]	Potency [9]	Potency [10]	Potency [11]	Potency [12]	Potency [13]	Potency [14]	Potency [15]	Potency [16]	Potency [17]	Potency [18]
CC(O)C(N)C(=O)O (stereo not drawn)	inactive	inactive	inactive	inactive	inactive	inactive	inactive	inactive	inactive	inactive	inactive	inactive	inactive	inactive	inactive	inactive	inactive	inactive
C=CC1CN2CCC1CC2[C@@H](O)c1ccnc2ccc(OC)cc12 (stereo partly drawn)	398 nM (active)	316 nM (active)	891 nM (active)	426 nM (active)	501 nM (active)	891 nM (active)	891 nM (active)	601 nM (active)	478 nM (active)	757 nM (active)	953 nM (active)	953 nM (active)	708 nM (active)	213 nM (active)	135 nM (active)	79.4 nM (active)	2000 nM (active)	251 nM (active)
C=NC(C(=O)NC1C(=O)N2C1SC(C)(C)C2C(=O)O)c1ccccc1 (stereo not drawn)	inactive	inactive	inactive	inactive	inactive	inactive	inactive	inactive	inactive	inactive	inactive	inactive	inactive	inactive	inactive	inactive	inactive	inactive
CC(=O)OCC(=O)[C@@]1(O)CCC2C3CCC4=CC(=O)C=CC4(C)C3C(O)C[C@]21C (stereo partly drawn)	inactive	inactive	inactive	inactive	inactive	inactive	inactive	inactive	inactive	inactive	inactive	inactive	inactive	inactive	inactive	inactive	inactive	inactive
OCC1O[C@@H](O[C@@H]2C(CO)OC(O)C(O)C2O)C(O)C(O)C1O (stereo partly drawn)	inactive	inactive	inactive	inactive	inactive	inactive	inactive	inactive	inactive	inactive	inactive	inactive	inactive	inactive	inactive	inactive	inactive	inactive
C=C(NCc1ccccc1)c1ccccc1O	inactive	inactive	inactive	inactive	inactive	inactive	inactive	inactive	inactive	inactive	inactive	inactive	inactive	inactive	inactive	inactive	inactive	inactive
